Source: PubChem BioAssay (NCI)
This is part of a sample that, as a whole, favours compounds with a hit. Of some 83,000 tested, about 20% had one in any assay.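 Single-dose data. Exposure time 48 hours. Values below 10 considered active.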 Values without a mark were called inactive. The source made the active and inactive calls.

Experiments:
Experiment in all cases: NCI-60 one-dose screen, 48 h (100 = growth as untreated, 0 = no growth, -100 = all killed)
Settings in all cases: 10 µM unless noted
DU-145 prostate = test system: DU-145 prostate
K-562 leukemia = test system: K-562 leukemia
MALME-3M melanoma = test system: MALME-3M melanoma
MDA-MB-231 breast = test system: MDA-MB-231 breast
RXF 393 renal = test system: RXF 393 renal
SF-268 CNS = test system: SF-268 CNS
SF-295 CNS = test system: SF-295 CNS
SF-539 CNS = test system: SF-539 CNS
UACC-257 melanoma = test system: UACC-257 melanoma
M14 melanoma = test system: M14 melanoma
HCT-15 colon = test system: HCT-15 colon
HT29 colon = test system: HT29 colon
SNB-75 CNS = test system: SNB-75 CNS
SNB-19 CNS = test system: SNB-19 CNS
U251 CNS = test system: U251 CNS
PC-3 prostate = test system: PC-3 prostate
SK-MEL-5 melanoma = test system: SK-MEL-5 melanoma
UACC-62 melanoma = test system: UACC-62 melanoma
LOX IMVI melanoma = test system: LOX IMVI melanoma
SK-MEL-28 melanoma = test system: SK-MEL-28 melanoma

SMILES	growth (DU-145 prostate)	growth (K-562 leukemia)	growth (MALME-3M melanoma)	growth (MDA-MB-231 breast)	growth (RXF 393 renal)	growth (SF-268 CNS)	growth (SF-295 CNS)	growth (SF-539 CNS)	growth (UACC-257 melanoma)	growth (M14 melanoma)	growth (HCT-15 colon)	growth (HT29 colon)	growth (SNB-75 CNS)	growth (SNB-19 CNS)	growth (U251 CNS)	growth (PC-3 prostate)	growth (SK-MEL-5 melanoma)	growth (UACC-62 melanoma)	growth (LOX IMVI melanoma)	growth (SK-MEL-28 melanoma)
C=CC(=O)NCc1cccc(Nc2ncc(Br)c(NCCCNC(=O)C3CCC3)n2)c1	9.47% (active)	9.33% (active)	-23.2% (active)	-26% (active)	-74.6% (active)	-29.4% (active)	2.75% (active)	-68% (active)	0.107% (active)	-31% (active)	0.948% (active)	-18.2% (active)	-70.4% (active)	3.56% (active)	-2.33% (active)	7.62% (active)	-39.8% (active)	-41.6% (active)	-41.1% (active)	-15.7% (active)
Cc1ccc(C23CCC(=O)N2CCc2cncn23)cc1 (stereo not given)	105%	112%	109%	113%	87%	114%	102%	101%	100%	101%	98.9%	98.3%	111%	97.7%	97.2%	95%	98.8%	95.8%	105%	106%
CNc1nc2ncc(-c3c(C)noc3C)cc2n1Cc1ccccc1	79.4%	49.3%	45.4%	50.3%	54.1%	80.7%	57.4%	41%	42.3%	31.5%	51.2%	31.8%	0.561% (active)	59.3%	61%	32.2%	47.9%	17%	32.5%	57.4%
CC(=O)Cc1nsc(NC(=O)c2cc(-c3cc(Cl)ccc3Cl)oc2C)n1	110%	102%	113%	101%	103%	98.8%	99.6%	102%	93.8%	102%	103%	107%	94.7%	102%	97.4%	96.8%	99.1%	95%	96.3%	108%
Cc1cc(=O)oc2cc(Oc3nc(-c4ccccc4)cn4c(-c5ccccc5)cnc34)ccc12	68%	61.8%	-9.77% (active)	50.4%	28.3%	64.4%	54.2%	54.6%	65.7%	67.7%	68.6%	53.2%	-1.39% (active)	64.4%	67.3%	39.2%	38.3%	81.4%	56.4%	67.6%
Nc1ncc(-c2ccc3ncnc(N4CCc5cc(F)c(Cl)cc54)c3c2)cc1C=O	10.1%	35.5%	-15.5% (active)	26.4%	-35% (active)	18.1%	6.94% (active)	12.1%	24.6%	19%	26.5%	16.4%	-38.3% (active)	37%	48.5%	20.1%	2.88% (active)	-17.2% (active)	19.2%	10.2%
C[C@H]1c2ccccc2CN1CCCOc1cc2c(cc1OCC1CC1)C1(CCCC1)C(N)=N2	75.6%	2.69% (active)	-84.7% (active)	34.5%	34.2%	70.6%	55.3%	48.1%	-68.1% (active)	-70.4% (active)	2.62% (active)	2.94% (active)	74.9%	83.9%	48.7%	44.6%	-84.6% (active)	57.4%	-70.2% (active)	-61% (active)
COc1ccc(Nc2nccc(Nc3ccc4[nH]ncc4c3)n2)cc1	32%	4.96% (active)	76.1%	48.6%	31.8%	47%	47.7%	68.8%	46.2%	33%	6.21% (active)	12.1%	65.8%	59.7%	35.5%	13.5%	1.85% (active)	38.6%	19%	65.8%
CCCNNC(=O)c1ccc(CNC(=O)/C=C/c2ccccc2)cc1	37% [2.5 µM]	15% [2.5 µM]	30.1% [2.5 µM]	55.7% [2.5 µM]	1.56% [2.5 µM] (active)	52.6% [2.5 µM]	33.3% [2.5 µM]	44.2% [2.5 µM]	24.1% [2.5 µM]	29.9% [2.5 µM]	50.4% [2.5 µM]	10.8% [2.5 µM]	71.7% [2.5 µM]	54.5% [2.5 µM]	37.7% [2.5 µM]	43% [2.5 µM]	28.8% [2.5 µM]	7.16% [2.5 µM] (active)	21.6% [2.5 µM]	36% [2.5 µM]
CC(=O)CC(=O)c1ccccc1.[Cu+2]	98.4%	99%	95.2%	96.5%	125%	118%	105%	105%	102%	107%	94.3%	106%	121%	96.6%	105%	96.8%	82.8%	95.8%	83.9%	105%
Cc1ccc(Nc2cc(N)nc(N)n2)cc1	107%	87.9%	102%	108%	114%	93.4%	103%	112%	110%	104%	104%	103%	84.2%	110%	109%	98%	98.2%	97.2%	97.9%	105%
O=C1N/C(=N/N=C(c2ccccc2)c2ccccc2)S/C1=C\c1ccc(Br)cc1	107%	89.6%	97.7%	94.6%	107%	99.3%	96.1%	110%	83.5%	91.8%	97.8%	81.8%	101%	100%	91.3%	89.8%	97.2%	79.8%	98.5%	112%
CCOc1ccc(N2C(=O)CCSC2=S)cc1	103%	111%	96%	104%	117%	104%	95.7%	94.9%	99%	102%	101%	106%	90.5%	94.7%	102%	93.3%	98.9%	91.9%	96.5%	108%
CC(C)c1nc(N(C)S(C)(=O)=O)nc(-c2ccc(F)cc2)c1/C=C/C(=O)C[C@@H](O)CC(=O)O	102%	90.9%	109%	110%	124%	98.5%	103%	104%	95.6%	102%	108%	85.6%	91.4%	105%	105%	97.6%	105%	99.5%	101%	112%
Cc1c(N2CCCCC2)[nH]c2ccccc12	120%	113%	121%	121%	116%	117%	89%	121%	94%	105%	131%	104%	117%	116%	101%	70.5%	107%	110%	95.3%	133%
